In PubChem BioAssay AID431 (Sanford-Burnham Center for Chemical Genomics, 2006):
Screen size: about 63,000 compounds; about 1,100 (1.7%) were called active.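 How the source made its calls: active means compounds whose percent cytotoxicity in the single-dose primary screen, scaled between solvent and toxic-drug controls, exceeds 50; inactive means the rest.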 Only a selection was taken, and actives are over-represented in it overall. Measured potencies and affinities stand elsewhere.

Assay: viability loss of HPDE-C7K cells – cell-based, fluorescence, HTS, primary screen (AID 431);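 further: 0% = DMSO solvent wells and 100% = doxorubicin-treated wells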
Details: HPDE-C7K KRASV12 cells, Alamar Blue viability, 48 h; at 10 µM; stronger effect = higher value

| SMILES | cytotoxicity |
| --- | --- |
| CCOC(=O)c1cnc(=O)[nH]c1C | 1.1% (inactive) |
| CCOC(=O)C1=C(CSc2nc(-c3ccncc3)ccc2C#N)OC(N)=C(C#N)C1c1cccnc1 (configuration not stated) | 20% (inactive) |
| COC(=O)Cn1c(CN2CCN(c3ccc(F)cc3)CC2)nc2c1c(=O)n(C)c(=O)n2C | 0.6% (inactive) |
| CCCCOc1cccc(C(=O)N(Cc2ccco2)C2CCS(=O)(=O)C2)c1 (configuration not stated) | -19.4% (inactive) |
| CCc1nc(SCc2ccccn2)c2c(=O)n(C)c(=O)n(C)c2n1 | -2.5% (inactive) |
| O=C(CCN1Cc2ccccc2C1)c1ccc2c(c1)OCCO2 | -11.8% (inactive) |
| COc1cc(C(=O)Nc2ccc(S(=O)(=O)N3CCCCC3C)cc2)cc(OC)c1OC (configuration not stated) | 0.7% (inactive) |
| FC(F)(F)c1cccc(CN2CCCCCC2)c1 | -5.3% (inactive) |
| CCc1ccc(-n2c(SCC(=O)Nc3cc(C)[nH]n3)nc3[nH]ncc3c2=O)cc1 | -4.9% (inactive) |
| O=C(CCCCCn1c(SCc2ccncc2)nc2ccccc2c1=O)NCc1ccco1 | 9.3% (inactive) |
| CC(=O)c1ccc(NC(=O)c2noc3c2CCCCC3)cc1 | 16.4% (inactive) |
| O=C(Nc1sccc1C(=O)N1CCOCC1)c1cccnc1 | 10.9% (inactive) |
| COc1ccc(C(=O)c2ccc(N(C)C)cc2)c(OC)c1 | 56.3% (active) |
| CCc1nnc(NC(=O)CSc2nc3c(cc2C#N)CCCC3)s1 | 8.4% (inactive) |
| N#Cc1c(-c2ccco2)nc(SCC(=O)Nc2cccc(Cl)c2)[nH]c1=O | 17.5% (inactive) |
| O=C(NC1CCCC1)C1C2C=CC3(CN(Cc4cccs4)C(=O)C13)O2 (configuration not stated) | 3.8% (inactive) |
| Cc1ccc(O)c(CC(C)C)n1 | 5.8% (inactive) |
| COc1cc(NC(=O)c2ccco2)c(OC)cc1NC(=O)c1cc(OC)c(OC)c(OC)c1 | 50.8% (active) |
| O=C(Nc1cccc(Cl)c1)c1ccc2c(=O)n3c(nc2c1)CCCCC3 | 53.7% (active) |
| O=C(CSc1nc2sc3c(c2c(=O)n1-c1ccccc1)CCCC3)NCc1ccco1 | 71.9% (active) |
| CCc1nnc(NC(=O)c2ccc(S(=O)(=O)N(CCOC)CCOC)cc2)o1 | -0.3% (inactive) |
| O=C(CC1(O)C(=O)N(Cc2ccc3c(c2)OCO3)c2ccccc21)c1ccccc1 (configuration not stated) | -28% (inactive) |
| COc1cccc(NS(=O)(=O)c2ccc3[nH]cc(C(=O)NCCN4CCOCC4)c(=O)c3c2)c1 | -12.6% (inactive) |
| CCOC(=O)N1CCN(c2c(-c3ccccc3)c3cc(Cl)ccc3[nH]c2=O)CC1 | -2.7% (inactive) |
| COc1ccccc1NC(=O)COc1ccc(C(=O)OCC(=O)N2CCCC2=O)cc1OC | -27.1% (inactive) |

| SMILES | cytotoxicity |
| --- | --- |
| COCCNC(=O)CSc1nc(-c2ccc(OC)c(OC)c2)cc(C(F)(F)F)n1 | -8.7% (inactive) |
| COc1ccccc1N=c1oc2cc(O)ccc2cc1C(=O)NCC1CCCO1 (configuration not stated) | 7% (inactive) |
| O=C(CSc1nnc(-c2ccccn2)n1Cc1ccccc1)NC1CCCC1 | -15.2% (inactive) |
| CCOC(=O)c1cc(C)n(CCc2ccccc2)c1C | 0.4% (inactive) |
| CN(Cc1ccccc1)C(=O)C1CCN(Cc2ccc(F)cc2)CC1 | 8.6% (inactive) |
| O=C(Nc1sc2c(c1C(=O)O)CCCC2)c1cccs1 | 13.8% (inactive) |
| Cc1ccc(-c2nc3cc(C)ccc3o2)cc1 | 8.8% (inactive) |
| CCc1cn([C@H]2C[C@H](O)[C@@H](CO)O2)c(=O)[nH]c1=O | -1.3% (inactive) |
| C=CCn1c(NC(=O)c2ccccc2)c(C#N)c2nc3ccccc3nc21 | 65.2% (active) |
| Cc1nc2cc(C(F)(F)F)ccc2n1C1CCN(CC(=O)N2CCOCC2)CC1 | -14.7% (inactive) |
| O=C(Nc1ccc2nc(-c3ccco3)c(-c3ccco3)nc2c1)N1CCCCCC1 | 38.8% (inactive) |
| CCCCOCCCNC(=O)COc1ccccc1 | -4% (inactive) |
| CC(=O)c1ccccc1OCCCN1CCCCC1 | 1.2% (inactive) |
| Cc1ccc(-c2noc(CN(C(=O)CCN3C(=O)c4ccccc4C3=O)C(C)C)n2)cc1 | -8.2% (inactive) |
| O=C(CSc1nnc(CCc2nc3ccccc3[nH]2)n1-c1ccccc1)NCc1ccco1 | -22.8% (inactive) |
| COc1cccc(NC(=O)c2oc3ccccc3c2NC(=O)C(C)(C)C)c1 | 17.5% (inactive) |
| COc1ccc(N(C(=O)c2ccc(S(=O)(=O)N3CCOCC3)cc2)C2C=CS(=O)(=O)C2)cc1 (configuration not stated) | -10.3% (inactive) |
| CCn1c(SCC(=O)NCc2ccco2)nc2c1c(=O)n(C)c(=O)n2C | -20.9% (inactive) |
| CCN(CC)c1ccc(NC(=O)c2cccc(C)c2OC)c(C)c1 | 2.9% (inactive) |
| COc1ccc(NC(=O)c2cc3n(n2)C(C(F)(F)F)CC(c2ccc4c(c2)OCO4)N3)cc1OC (configuration not stated) | 69.1% (active) |
| COc1ccc(S(=O)(=O)NC2CCCC2)cc1Br | 8.9% (inactive) |
| O=C(Nc1ccc(Cl)cc1)NC1CCS(=O)(=O)C1 (configuration not stated) | -15% (inactive) |
| Cc1cc(C)c(C#N)c(SCC(=O)CC(=O)OC(C)C)n1 | 29.7% (inactive) |
| CCn1c(CN2CCCCCC2=O)nnc1SCc1cnc(-c2ccccc2)s1 | -1.7% (inactive) |
| COc1cc(C2=NOC(C(=O)NCc3ccc(F)cc3)C2)cc(OC)c1OC (configuration not stated) | 55.1% (active) |

| SMILES | cytotoxicity |
| --- | --- |
| COCCCn1c(SCC(=O)N2CCCCC2C)nnc1-c1ccco1 (configuration not stated) | -0.2% (inactive) |
| CN(C)c1ccc(-c2nn3c(-c4cccnc4)nnc3s2)cc1 | -11.9% (inactive) |
| O=C(c1ccc(Cn2cc(Br)cn2)cc1)N1CCN(c2ccccc2)CC1 | 54.2% (active) |
| Oc1c(CN2CCN(c3ccccn3)CC2)cc(Cl)c2cccnc12 | 28.4% (inactive) |
| COc1ccc(-c2noc(C)c2-c2ccc3ccccc3n2)c(O)c1 | 54.3% (active) |
| CC(C)(C)SCCNC(=O)COc1ccc(Cl)cc1 | 7.6% (inactive) |
| O=C(CN1CCN(S(=O)(=O)c2ccc(F)cc2)CC1)Nc1ccc2c(c1)OCO2 | 0.6% (inactive) |
| COc1ccc(CC(=O)N2CCNC2=O)cc1 | -17.1% (inactive) |
| CCOc1ccc(N2CC(C(=O)Nc3ccc(F)cc3F)CC2=O)cc1 (configuration not stated) | -19.6% (inactive) |
| COc1ccc(CCNc2nc(N3CCCCC3)nc(N3CCCCC3)n2)cc1OC | 45.3% (inactive) |
| CCOc1ccc(/C(O)=C2\C(=O)C(=O)N(CCN(C)C)C2c2cc(OC)ccc2OC)cc1Cl (configuration not stated) | -1.7% (inactive) |
| O=C1CCN(Cc2nnnn2CC2CCCO2)c2ccccc2N1 (configuration not stated) | -13.4% (inactive) |
| CCCCCOc1ccc(NS(C)(=O)=O)cc1 | -26.8% (inactive) |
| COc1ccc(OC)c(NC(=O)c2cnc3ccccn3c2=O)c1 | 12.6% (inactive) |
| CCOc1ccc(N2Cc3ncccc3C2=O)cc1 | -0.1% (inactive) |
| COCCOC(=O)c1[nH]c2c(c1C)C(=O)CC(c1ccccc1)C2 (configuration not stated) | 71.5% (active) |
| Cc1ccc(/C=c2/sc3nnc(-c4ccccc4Cl)n3c2=O)o1 | 50.1% (active) |
| Cc1ccc(Nc2nc(N)nc(CN3CCN(C)CC3)n2)cc1C | -27.5% (inactive) |
| Cc1nc(N)sc1-c1csc(Nc2ccccn2)n1 | -9.8% (inactive) |
| C=C(C)COc1ccc(-c2nc(N)ncc2Oc2ccccc2OC)c(O)c1 | -4.5% (inactive) |
| Cc1ccc(Cl)cc1N1CCN(S(=O)(=O)c2cccc(S(=O)(=O)N3CCCC3)c2)CC1 | 0.2% (inactive) |
| COc1ccc(Cc2nc(-c3ccc(NC(=O)c4cccnc4)cc3)no2)cc1 | 33.9% (inactive) |
| COc1cccc(C(=O)Nc2nnc(-c3cccs3)o2)c1 | 15.6% (inactive) |
| CCN1CCN(c2c(Cl)cccc2NC(=O)c2ccc(Br)o2)CC1 | 10% (inactive) |
| Cc1ccc(-c2cc(-c3ccccc3)c(C#N)c(N)n2)o1 | 10.2% (inactive) |

| SMILES | cytotoxicity |
| --- | --- |
| O=C(CCNC(=O)Cn1ccc2ccccc2c1=O)NCCCN1CCN(c2ccccc2F)CC1 | -16.9% (inactive) |
| COc1ccccc1NC(=O)N(CCN(C)C)Cc1cc2cc(C)ccc2[nH]c1=O | 19.6% (inactive) |
| Cc1nnc(NC(=O)c2ccc(S(=O)(=O)N3CCCCCC3)cc2)o1 | 6.5% (inactive) |
| CCc1nnc(NC(=O)CSc2nc3c(cc2C#N)CCC3)s1 | 33.4% (inactive) |
| CCCCOC(=O)c1ccc(NC(=O)c2ccoc2C)cc1 | 5% (inactive) |
| Nc1ccc2c(c1)-c1ccccc1S(=O)(=O)N2 | 16.8% (inactive) |
| CN(C)c1ccc(C(=O)c2ccc(N(C)C)c(N)c2)cc1N | 46% (inactive) |
| O=C(CC1Nc2ccccc2NC1=O)Nc1ccccc1 (configuration not stated) | -3.2% (inactive) |
| CC(=O)c1cc(F)c(N2CCCC2)cc1C | -6.1% (inactive) |
| Cc1ccc(CNC(=O)CCCn2c(=O)[nH]c3ccccc3c2=O)cc1 | -8.5% (inactive) |
| Nc1nncn1C(=O)CCc1ccccc1 | 4% (inactive) |
| CN(C)/C=C1\C(=O)c2ccc(N(C)C)nc2CC1c1ccccc1 (configuration not stated) | 59.9% (active) |
| NS(=O)(=O)c1ccc(Nc2nc(-c3ccc(O)cc3)cs2)cc1 | 32.7% (inactive) |
| OCCN(Cc1ccccc1)Cc1ccccc1F | -13.3% (inactive) |
| COc1cccc(C(=O)Nc2nnc(-c3ccc(Cl)cc3)o2)c1 | 85% (active) |
| Cc1ccc2cc(CN(C(=O)c3ccco3)c3ccccc3)c(=O)[nH]c2c1 | -0.6% (inactive) |
| Cc1ccc2[nH]c3c(c2c1)CCc1cn[nH]c1-3 | 35.6% (inactive) |
| NS(=O)(=O)c1ccc(S(=O)(=O)NCCc2ccccc2)cc1 | -1.8% (inactive) |
| COc1cc(OC)cc(C(=O)Nc2ccc(-c3nc4ccccc4o3)cc2)c1 | 73.9% (active) |
| S=c1[nH]nc(Cc2c[nH]c3ccccc23)o1 | 1.2% (inactive) |
| O=C(NCc1ccco1)N1c2ccccc2Sc2ccccc21 | 7.5% (inactive) |
| COCCn1c(SCC(=O)Nc2ncc(C)s2)nc2sc3c(c2c1=O)CCC3 | 14.3% (inactive) |
